In the library only some 3% were active in any assay of this set; here they are far more common.
Casp1 inh = allosteric or competitive inhibitors of human caspase-1 | Caspase-1 enzyme, Ac-WEHD-AFC fluorogenic rate | Potency, µM (top dose mostly 57.5 µM), usual class: inhibitors | hit rate 0.03% among 75,000 | AID 900
Target sequence (P29466 120-297 limits assumed): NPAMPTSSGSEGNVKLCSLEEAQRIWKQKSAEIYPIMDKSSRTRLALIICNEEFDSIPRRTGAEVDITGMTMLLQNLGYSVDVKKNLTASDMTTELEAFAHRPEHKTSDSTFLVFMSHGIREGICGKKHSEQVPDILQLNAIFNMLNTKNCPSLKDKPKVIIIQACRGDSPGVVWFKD
Target sequence (P29466 317-404 limits assumed): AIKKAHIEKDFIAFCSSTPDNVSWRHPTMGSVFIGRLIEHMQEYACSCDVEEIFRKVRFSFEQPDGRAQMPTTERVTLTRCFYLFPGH
ALOX15 inhib = 15-hLO (ALOX15) enzyme inhibition | hit rate 1.4% among 74,000 | P16050 | AID 887 | purified 15hLO-1, xylenol orange hydroperoxide absorbance | Potency, µM (highest dose often 57.1 µM), hits mostly inhibitors; note: nearly all actives have a fitted effect of over 55% in size
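Purified human 15hLO-1 (40 nM) in 25 mM Hepes pH 7.5, 0.01% Triton X-100, preincubated 15 min RT with compound, then 50 uM arachidonic acid for 6 min. Hydroperoxide read by ferrous/xylenol orange, 30 min; 573/405 nm absorbance ratio gave progress.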
TSHR agonist = TSH receptor (human) agonism; AID 926; Potency, µM (titrated, usually from 57.1 µM), hits mostly activators; hit rate 0.48% among 73,000; HEK293-CNG-TSHR cells (CNG channel as cAMP sensor), membrane potential dye, cAMP; active = well fitted activation curve with a large enough effect in the main read-out, with a control signal flat, not every such curve was filed as active; inconclusive = small, poorly fitted or top-dose-only effect, or a change in a side signal; inactive = no such curve, though single readings can be large or run the other way; reference of the percent scale not stated here;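 note: the control signal comes from parental cells without the receptor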
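HEK 293 cells stably expressing TSHR and a modified CNG channel, with CNG-only parental cells as counterscreen, were preloaded 60 min at room temperature with membrane potential dye containing 100 uM RO 20-1724. Compound exposure was 30 min, and depolarization was read as fluorescence at 590 nm.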
Casp7 inh = caspase-7 (human) inhibition, allosteric or competitive; hit rate 0.02% among 75,000; Potency, µM (highest dose often 57.5 µM), usual class: inhibitors; P55210; recombinant caspase-7, Ac-DEVD-AFC fluorescence rate; AID 889; active = well fitted inhibition curve with a large enough effect in the main read-out, with a control signal flat, not every such curve was filed as active; inconclusive = small, poorly fitted or top-dose-only effect, or a change in a side signal
Target sequence (P55210 24-198 limits assumed): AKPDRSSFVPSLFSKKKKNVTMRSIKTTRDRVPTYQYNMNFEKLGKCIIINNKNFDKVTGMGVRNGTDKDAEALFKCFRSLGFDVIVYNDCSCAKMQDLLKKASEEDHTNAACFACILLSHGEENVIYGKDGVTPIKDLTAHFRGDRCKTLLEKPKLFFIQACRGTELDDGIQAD
Target sequence (P55210 207-303 limits assumed): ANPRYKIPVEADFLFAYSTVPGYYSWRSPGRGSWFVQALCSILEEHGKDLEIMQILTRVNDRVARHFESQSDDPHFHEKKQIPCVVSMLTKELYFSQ
HEK293 cAMP cs = counter-screen for TSHR agonists: cAMP increase in parental HEK293. parental HEK293 CNG cAMP sensor, membrane potential fluorescence. Potency, µM (highest dose often 57.1 µM), usual class: activators. hit rate 2.5% among 73,000; note: nearly all actives have a fitted effect of over 55% in size
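Parental HEK 293 cells stably expressing a cAMP-gated CNG channel were loaded with membrane potential dye containing 100 uM RO 20-1724 for 60 min. Compound added for 30 min; depolarization read as fluorescence intensity at 590 nm.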
15-hLO-2 inh = 15-hLO-2 (ALOX15B) enzyme inhibition; Potency, µM (doses to about 57.1 µM), hits mostly inhibitors; O15296; purified 15hLO-2, xylenol orange hydroperoxide absorbance; hit rate 0.56% among 110,000; AID 881; note: nearly all actives have a fitted effect of over 60% in size
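Enzyme 50 nM, AA 45 uM, 25 mM Hepes pH 7.5 + 0.01% Triton X-100; cpd preinc 15 min RT, rxn 90 min RT; stop/detect with 200 uM XO + 300 uM Fe(II) in 50 mM H2SO4, 30 min; A573/A405.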
parental cAMP = TSHR-independent cAMP elevation, counter-screen | shares compounds with TSHR agonist | parental HEK293 CNG biosensor, cAMP membrane potential fluorescence | 150 tested, under 10 active | activity change, negative = inhibition, % at 32.9 µM
Of the large screens only hits and unclear results are named; the others gave an inactive call (follow-up assays come after a bar, where shown); ! = not confirmed by another sample. Unless noted, calls come from the whole dose curve; as a rule, active = well fitted curve in the direction sought with a large enough effect; inconclusive = small, poorly fitted or top-dose-only effect, or another doubt; inactive = no such curve, though single readings can be large; an effect the other way counts as inactive or inconclusive.

O=C(c1cc(C(F)(F)F)cc(C(F)(F)F)c1)N1CCC2(CC1)CCN(c1ccccn1)CC2	TSHR agonist inconclusive, HEK293 cAMP cs 16µM
C=C(C)COc1ccc(-c2[nH]ncc2Oc2ccccc2OCC)c(O)c1	none
COC(=O)CCc1c(C)c(C(=O)c2ccco2)c2ccccn12	ALOX15 inhib 7.9µM, TSHR agonist inconclusive, HEK293 cAMP cs inconclusive (no result: Casp1 inh, Casp7 inh)
COc1ccc(Oc2cn[nH]c2-c2ccc(O)cc2O)cc1	TSHR agonist inconclusive, HEK293 cAMP cs 2µM
CCCCCCCCCCCCCCCCOC[C@@H](COCC(F)(F)F)OP(=O)(O)OCO	TSHR agonist 20µM (no result: Casp1 inh, ALOX15 inhib, Casp7 inh, 15-hLO-2 inh)
O=S(=O)(c1ccccc1)N1CCC2(CCN(c3ccc(-c4ccccc4)cc3)CC2)CC1	none (no result: TSHR agonist)
COC(=O)NC(c1cccc(C)c1)[C@]1(C(C)=O)CCCC1=O (stereo partly drawn)	none (no result: 15-hLO-2 inh)
O=C(/C=C/c1ccccc1)OC1CC(O)C2(O)C=CO[C@@H](OC3OC(CO)C(O)C(O)C3O)C12 (stereo partly drawn)	none (no result: TSHR agonist, HEK293 cAMP cs)
CS(=O)(=O)N1CCC2(CCN(c3ccccn3)CC2)CC1	TSHR agonist inconclusive, HEK293 cAMP cs inconclusive
CCC1Oc2ccc(C)cc2N(CC(=O)NCCC2=CCCCC2)C1=O (stereo not drawn)	TSHR agonist inconclusive, HEK293 cAMP cs 6.31µM
CN(C)c1ccc(-c2cncnc2N(C)Cc2ccco2)cc1	ALOX15 inhib inconclusive (no result: TSHR agonist)
O=c1[nH]c(=S)[nH]c(-c2ccccc2)c1Cc1c(O)ccc2ccccc12	TSHR agonist inconclusive, HEK293 cAMP cs 2.5µM, 15-hLO-2 inh inconclusive
N#CCCn1c(=O)c(-c2ccc(Cl)cc2)nc2cnc(N3CCNCC3)nc21	Casp7 inh inconclusive (no result: Casp1 inh)
O=c1ccc2ccc(O)c(O)c2o1	ALOX15 inhib 25µM, 15-hLO-2 inh inconclusive
C=C(CO)C1Cc2c(ccc3c2OC2COc4cc(OC)c(OC)cc4C2C3=O)O1 (stereo not drawn)	none (no result: TSHR agonist, HEK293 cAMP cs)
CCn1c(=O)c(C(=O)CN2CCCc3ccccc32)c(N)n(Cc2ccccc2)c1=O	none | parental cAMP inactive
C=C(CO)[C@H]1Cc2c(ccc3c(=O)c4c(oc23)COc2cc(OC)c(OC)cc2-4)O1	none (no result: Casp1 inh, ALOX15 inhib, Casp7 inh, 15-hLO-2 inh)
CCCc1cc(=O)n2[nH]c(-c3ccc(OC)cc3)nc2n1	none (no result: Casp1 inh, ALOX15 inhib, TSHR agonist, Casp7 inh, HEK293 cAMP cs)
COc1ccc(-c2c3c(=O)n(C)c(=O)n(C)c3cn2C2CCCCC2)cc1	ALOX15 inhib 25.1µM (no result: TSHR agonist)
COC(=O)c1ccc(OCC2c3cc(OC)c(OC)cc3CCN2C(=O)c2ccco2)cc1 (stereo not drawn)	TSHR agonist 31.6µM
CCOc1ccc2c(c1)C(C)=CC(C)(C)N2	ALOX15 inhib 25µM, 15-hLO-2 inh 13µM
O=C(NCc1ccco1)c1cc(-c2ccccc2)c(N2CCOCC2)s1	ALOX15 inhib inconclusive | parental cAMP inactive
CC(=O)OC(C(=O)c1ccccc1)c1ccccc1 (stereo not drawn)	none
CC1(c2ccncc2)Nc2ccccc2-c2nc3ccccc3n21 (stereo not drawn)	TSHR agonist 25.1µM
Cc1ccc(S(=O)(=O)NC(=O)Nn2c(C)nnc2C)cc1	none | parental cAMP inactive
Cc1cccc(OCc2nnc(SCC(=O)N(C(C)C)C(C)C)n2Cc2ccco2)c1C	TSHR agonist inconclusive, HEK293 cAMP cs 7.9µM
CCNc1ncc2nc(-c3ccccc3)c(=O)n(Cc3cccs3)c2n1	TSHR agonist inconclusive, Casp7 inh inconclusive, HEK293 cAMP cs inconclusive (no result: Casp1 inh)
Cc1cc(C(=O)CSc2nnnn2-c2ccccc2)c(C)n1CC1CCCO1 (stereo not drawn)	TSHR agonist inconclusive, HEK293 cAMP cs 25µM
COc1ccccc1CN(C(=O)c1ccco1)C(C(=O)NC1CCCC1)c1ccncc1 (stereo not drawn)	TSHR agonist inconclusive, HEK293 cAMP cs inconclusive
Cn1c(=O)c2c(nc(CN3CCC(C(N)=O)CC3)n2Cc2c(F)cccc2Cl)n(C)c1=O	none
CCCCCn1c(CN(C)Cc2ccccc2)nc2c1c(=O)n(C)c(=O)n2C	TSHR agonist inconclusive, HEK293 cAMP cs 20µM
S=C(NCCc1ccccc1)Nc1ccc(Cl)cc1Cl	15-hLO-2 inh 25µM (no result: Casp1 inh, ALOX15 inhib, TSHR agonist, Casp7 inh, HEK293 cAMP cs)
CC(=O)NC(CC(C)C)C(=O)NC(Cc1ccccc1)C(N)=O (stereo not drawn)	none
CN1CCN([C@@H]2Cc3ccccc3Sc3ccc(Cl)cc32)CC1	TSHR agonist inconclusive, HEK293 cAMP cs inconclusive
COc1ccccc1NC(=S)NC(=O)CCCOc1ccc(Cl)cc1Cl	15-hLO-2 inh 20µM (no result: Casp1 inh, ALOX15 inhib, TSHR agonist, Casp7 inh, HEK293 cAMP cs)
O=C(O)c1cc(-c2ccccc2)c(N2CCOCC2)s1	none
CC(C)c1ccc(Cn2ccc3c4c(N)nc(NC5CC5)nc4ccc32)cc1	ALOX15 inhib 7.94µM, TSHR agonist inconclusive
CCc1ccc(C(=O)COC(=O)c2ccc(-c3nnc(-c4ccccc4)o3)cc2)cc1	none (no result: Casp1 inh, ALOX15 inhib, TSHR agonist, Casp7 inh, HEK293 cAMP cs)
Nc1nc(N2CCCCC2)nc2ccccc12	ALOX15 inhib inconclusive
CC(=O)N1CCC[C@@]2(CCN(Cc3cc(C(F)(F)F)cc(C(F)(F)F)c3)C2)C1	TSHR agonist inconclusive, HEK293 cAMP cs inconclusive
Cc1cc(=O)[nH]c(SCCOc2ccc3c(c2)CCC3)n1	none (no result: TSHR agonist) | parental cAMP inactive
C/C=C(/CC[C@@H](C)[C@H]1CCC2C3=CC[C@H]4[C@H](C)[C@@H](O)CC[C@]4(C)C3CC[C@@]21C)C(C)C (stereo partly drawn)	none (no result: Casp1 inh, ALOX15 inhib, TSHR agonist, Casp7 inh, HEK293 cAMP cs)
CCCN1C(=O)c2cc(C(=O)O)ccc2C1O (stereo not drawn)	ALOX15 inhib 20µM
c1cncc(-c2ccc3ncnc(NC4CCNCC4)c3c2)c1	none
CC1CCN(CCCNC(=O)c2coc3nc4ccccc4nc23)CC1	Casp7 inh inconclusive (no result: Casp1 inh)
CN1C(=O)N(C)C2(c3ccccc3)Nn3c(s/c(=C/c4ccco4)c3=O)=NC12c1ccccc1 (stereo not drawn)	TSHR agonist 1.6µM | parental cAMP inactive
CCCCC(CC)COCC1CO1 (stereo not drawn)	none
O=C(CSc1nnc(-c2ccncc2)n1Cc1ccco1)c1ccc(Cl)cc1	TSHR agonist inconclusive, HEK293 cAMP cs inconclusive
Cc1nn(C)c(C)c1S(=O)(=O)N(CC(=O)Nc1ccccn1)c1ccc(C(C)C)cc1	TSHR agonist 10µM (no result: 15-hLO-2 inh) | parental cAMP inactive
Cn1c(Nn2cnnc2)nc2ccccc21	TSHR agonist inconclusive, HEK293 cAMP cs 3.2µM
COc1cc(OC)cc(C(=O)N2c3ccc(F)cc3CCC2C)c1 (stereo not drawn)	TSHR agonist 13µM | parental cAMP inactive
CCOC(=O)c1ccc(-n2c(=S)sc3c(=O)[nH]c(C)nc32)cc1	ALOX15 inhib 10µM
